# Laboratory results from PubChem BioAssay (NCI).
# Compounds without any hit were thinned out: in the full panel of roughly 79,000, 15% have a hit. Values without a mark were called inactive. Activity calls are given as the source filed them. No stated cut-off is given here; in the data, active means growth inhibition above about 70%; inactive means the rest.
# Legend:
# [1] = NCI Yeast Anticancer Drug Screen. Data for the rad50 strain (AID 155);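 further: 0% = growth of vehicle-only cultures of the same strain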; conditions: S. cerevisiae rad50 strain growth inhibition, active compounds read high
# How it was run: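 Cells are treated with compound, grown, and their growth is then scored against vehicle-only cultures of the same repair-deficient yeast strain.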
# [2] = NCI Yeast Anticancer Drug Screen. Data for the mec2-1 strain (AID 157); conditions: S. cerevisiae mec2-1 strain, active compounds read high
# How it was run: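 Using mec2-1 yeast: add compound, measure growth, express inhibition versus vehicle-treated cultures.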
# [3] = NCI Yeast Anticancer Drug Screen. Data for the sgs1 mgt1 strain (AID 161);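 further: 0% = growth of cultures given vehicle only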; conditions: S. cerevisiae sgs1 mgt1 strain, active compounds read high
# How it was run: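 Compounds are added to genetically altered yeast, and growth is compared with cultures given vehicle alone to give percent inhibition.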
# [4] = NCI Yeast Anticancer Drug Screen. Data for the cln2 rad14 strain (AID 165);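 further: 0% = growth equal to vehicle treated cultures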; conditions: S. cerevisiae cln2 rad14 strain, active compounds read high
# How it was run: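 Yeast strain cln2 rad14, bearing defects in cell cycle control and DNA repair, serves as the test system; values reflect growth inhibition compared with vehicle.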
# [5] = NCI Yeast Anticancer Drug Screen. Data for the bub3 strain (AID 167); conditions: S. cerevisiae bub3 mutant strain, active compounds read high
# How it was run: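 Part of a panel of yeast mutants defective in DNA damage repair or cell cycle regulation. Each strain is grown with compound, and inhibition is calculated relative to solvent-treated cultures.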
# [6] = NCI Yeast Anticancer Drug Screen. Data for the mlh1 rad18 strain (AID 175); conditions: S. cerevisiae mlh1 rad18 strain growth inhibition, active compounds read high
# How it was run: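 Steps: expose repair-defective yeast to compound; measure growth; express inhibition against vehicle-treated controls.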
# [7] = at 5.0 µM (retest, dose inferred, filed as 0.5)
# [8] = at 50.0 µM (retest, dose inferred, filed as 5.0)
SMILES,"growth inhibition [1, 7]","growth inhibition [1, 8]",growth inhibition ([1]; at 50.0 µM),"growth inhibition [2, 7]","growth inhibition [2, 8]",growth inhibition ([2]; at 50.0 µM),"growth inhibition [3, 7]","growth inhibition [3, 8]",growth inhibition ([3]; at 50.0 µM),"growth inhibition [4, 7]","growth inhibition [4, 8]",growth inhibition ([4]; at 50.0 µM),"growth inhibition [5, 7]","growth inhibition [5, 8]",growth inhibition ([5]; at 50.0 µM),"growth inhibition [6, 7]","growth inhibition [6, 8]",growth inhibition ([6]; at 50.0 µM)
Cc1c(C)c2cc3c(=O)ccoc3c(C)c2oc1=O,32%,76% (active),48.1%,1%,38%,19.6%,-11%,21%,30.5%,8%,45%,42%,-1%,52%,30.4%,-11%,68%,69.6%
NC(CCCNc1nc(O)cc(=O)[nH]1)C(=O)O (configuration not stated),-166%,-176%,18.2%,-51%,-54%,13.4%,-66%,-68%,7.3%,-63%,-80%,66%,-68%,-73%,0.7%,-127%,-125%,-5%
O=[N+]([O-])c1cccc2nc3ccccc3c(NCCO)c12,78% (active),94% (active),86.8% (active),84% (active),98% (active),92% (active),82% (active),95% (active),91.5% (active),89% (active),96% (active),92% (active),28%,94% (active),87.2% (active),89% (active),96% (active),86.6% (active)
CCCCCCn1c(SCC)c2ccccc2c1-c1nc(F)nc(F)n1,-14%,5%,89.1% (active),-40%,-10%,92.8% (active),-15%,10%,90.2% (active),14%,52%,88.7% (active),24%,36%,88.5% (active),10%,34%,87.9% (active)
CC(=O)Nc1cccc2ccc(C)cc12,0%,1%,-5.5%,2%,4%,4.85%,1%,1%,-22.9%,1%,5%,71.3% (active),1%,-1%,23.1%,0%,2%,41.8%
CCOP(=O)(CCCOc1cc(Cl)c(Cl)cc1Cl)OCC,1%,99% (active),98.7% (active),2%,99% (active),98.9% (active),14%,100% (active),99% (active),7%,99% (active),93.7% (active),6%,99% (active),94.2% (active),2%,99% (active),98.6% (active)
CC(NNC(=S)N1CC2CCC(CC2)C1)c1cc2ccccc2cn1 (configuration not stated),97% (active),97% (active),96.9% (active),97% (active),99% (active),97.4% (active),98% (active),99% (active),94.5% (active),72% (active),61%,92.6% (active),98% (active),99% (active),98.2% (active),98% (active),99% (active),98% (active)
Cc1cc(N)c2ccccc2[n+]1CCCCCCCCCC[n+]1c(C)cc(N)c2ccccc21,42%,98% (active),89.3% (active),47%,95% (active),92.8% (active),98% (active),96% (active),92.3% (active),90% (active),99% (active),91% (active),97% (active),98% (active),91% (active),51%,97% (active),81.3% (active)
c1ccc2c(c1)[nH]c1cc3ccncc3cc12,-45%,90% (active),79.3% (active),-30%,29%,46.9%,-24%,52%,45.6%,-13%,42%,34.7%,-49%,51%,34.5%,-75%,56%,61.7%
O=C(O)CCSCc1cc(C(=O)Nc2ccc(/C=C/c3ccc(NC(=O)c4cc(CSCCC(=O)O)c5cccnc5c4O)cc3S(=O)(=O)O)c(S(=O)(=O)O)c2)c(O)c2ncccc12,48%,53%,74% (active),37%,89% (active),61.6%,58%,53%,79.1% (active),22%,74% (active),45.5%,59%,96% (active),78.4% (active),52%,92% (active),79.5% (active)
CC(C)(C)c1ccc(OC(=O)Nc2ccc(Cl)cc2[N+](=O)[O-])c(Br)c1,-31%,32%,33%,2%,9%,64.2%,3%,37%,68.5%,3%,7%,90.8% (active),1%,14%,20.1%,10%,38%,77.5% (active)
CC1(C)CC([P+](c2ccccc2)(c2ccccc2)c2ccccc2)=NN1,66%,91% (active),76.2% (active),41%,84% (active),77.5% (active),60%,89% (active),79.5% (active),48%,81% (active),46%,71% (active),91% (active),83.5% (active),56%,83% (active),79.5% (active)
C=C1C[C@@]2(OC)OCC[C@H]3C(C)=CCC(C1=O)[C@]32C(=O)OC (some centres not stated),12%,96% (active),98.5% (active),15%,98% (active),92.7% (active),15%,98% (active),99.1% (active),6%,93% (active),96.8% (active),-5%,98% (active),98.7% (active),4%,97% (active),99% (active)
COc1cc2c(ccc3cc4cccc[n+]4cc32)c(Br)c1OC,0%,44%,76.8% (active),-6%,73% (active),42.5%,-7%,39%,73.2% (active),-8%,13%,20.4%,-5%,46%,10.4%,4%,75% (active),67.8%
CCOC(=O)NCCCc1ccc2oc3ccccc3c2c1,-1%,97% (active),81.6% (active),-3%,98% (active),19.6%,-3%,97% (active),90.8% (active),1%,95% (active),-12.7%,9%,98% (active),19.8%,-1%,97% (active),57.9%
CN(Cc1cnc2nc(N)nc(N)c2n1)c1ccc(C(=O)NC(CCC(=O)O)C(=O)O)cc1 (configuration not stated),2%,5%,37.2%,-16%,79% (active),88% (active),9%,53%,45.8%,0%,-10%,1.4%,1%,-6%,-9.7%,-19%,-9%,25.1%
Cc1ccc2nc(C[n+]3ccc4ccccc4c3)ccc2c1,-1%,28%,53.5%,-1%,17%,50.2%,-2%,47%,44.4%,-5%,5%,-1.8%,-1%,38%,43%,0%,16%,55.9%
CCCCc1ccc2nc(C)cc(N/N=C/c3ccc4c(c3)OCO4)c2c1,9%,20%,66.7%,1%,19%,22%,15%,31%,73.5% (active),-3%,2%,15.9%,-4%,1%,6.6%,9%,35%,29.8%
O=C1Oc2ccccc2C1c1ccccc1 (configuration not stated),16%,90% (active),28.6%,1%,87% (active),35.5%,4%,91% (active),-2.1%,10%,92% (active),8.4%,-1%,95% (active),34.5%,1%,93% (active),27.5%
